Screens from PubChem BioAssay.
Rows were chosen to be rich in hits. Some 2.1% of all compounds tested hit in one or more screens of this group.
ABCB6 inh 2 = inhibitors of human ABC transporter ABCB6; Q9NP58; K562-ABCB6 porphyrin accumulation, flow cytometry, 1 h; hits give low values; fluorescence ratio to DMSO, % at 10 µM; 360,000 tested, 0.19% active; AID 602162;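 active means fluorescence ratio to DMSO below 75%, the collection mean minus 3 SD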;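 further: signal is porphyrin accumulated inside mitochondria; 100% equals median channel fluorescence of DMSO control wells; lower ratio means ABCB6 inhibition with less porphyrin fluorescence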
Target sequence (Q9NP58 whole entry, looked up): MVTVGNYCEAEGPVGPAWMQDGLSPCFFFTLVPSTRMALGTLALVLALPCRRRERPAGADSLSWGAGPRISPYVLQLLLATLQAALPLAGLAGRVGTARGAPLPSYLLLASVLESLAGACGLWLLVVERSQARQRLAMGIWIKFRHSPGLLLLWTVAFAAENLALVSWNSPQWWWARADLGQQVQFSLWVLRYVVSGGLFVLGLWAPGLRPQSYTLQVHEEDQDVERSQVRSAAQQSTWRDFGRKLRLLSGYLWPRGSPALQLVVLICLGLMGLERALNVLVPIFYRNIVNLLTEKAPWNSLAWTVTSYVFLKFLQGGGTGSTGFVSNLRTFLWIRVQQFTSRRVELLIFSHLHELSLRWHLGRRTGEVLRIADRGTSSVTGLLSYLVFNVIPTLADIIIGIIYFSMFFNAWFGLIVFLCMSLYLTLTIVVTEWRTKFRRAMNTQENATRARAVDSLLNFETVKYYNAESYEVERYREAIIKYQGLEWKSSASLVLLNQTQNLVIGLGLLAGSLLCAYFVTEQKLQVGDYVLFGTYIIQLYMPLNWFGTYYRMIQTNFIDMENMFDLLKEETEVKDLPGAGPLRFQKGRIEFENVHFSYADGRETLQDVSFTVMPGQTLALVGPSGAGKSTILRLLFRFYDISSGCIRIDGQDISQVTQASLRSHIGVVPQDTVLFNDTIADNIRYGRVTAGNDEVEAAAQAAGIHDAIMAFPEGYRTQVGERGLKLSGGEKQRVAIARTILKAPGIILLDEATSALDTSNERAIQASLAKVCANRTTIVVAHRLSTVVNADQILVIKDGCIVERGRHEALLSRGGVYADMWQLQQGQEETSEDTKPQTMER
SMARCA2 activ = activators of SMARCA2 function; MG213 cells, MMTV-luciferase reporter, dexamethasone, overnight; activation, % at 9.1 µM; 370,000 tested, 1% active; in the data active means activation above about 7.8%;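 further: 0% = vehicle wells and 100% = reference activator wells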
MsrA act = bovine methionine sulfoxide reductase A activation | purified bovine MsrA, absorbance read-out | activation, % at 10.6 µM | 360,000 tested, 0.3% active; in the data active means activation above about 7.5%;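 further: 0% = vehicle and 100% = reference activator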
MsrA inh = inhibitors of bovine MsrA. AID 651718. 360,000 tested, 0.75% active. purified bovine MsrA, absorbance read-out. inhibition, % at 15.5 µM; in the data active means inhibition above about 4.5%;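 further: 0% = vehicle wells with enzyme and 100% = reference inhibitor wells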
SMARCA2 conf = confirmation of SMARCA2 (BRM) function activators. shares compounds with SMARCA2 activ. MG213 cells, MMTV-luciferase with dexamethasone, luminescence, overnight; MG213 cells expressing E1A, Rb sequestered; DMSO wells 0%, reference activator 100%. activation, % at 9.1 µM. 3,500 tested, 30% active;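 active means activation above its plate's cutoff, the mean activation of tested wells plus 3 SD, cut at about 7.9% in these data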
VP16 Luc act = activates GAL4-VP16 luciferase, flagging SMARCA2 activator hits. shares compounds with SMARCA2 activ. HEK293 GAL4-VP16 pG5luc reporter, luciferase luminescence; scaled: DMSO wells 0%, SAHA wells 100%. activation, % at 9.1 µM. 3,500 tested, 41% active;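 active means activation above the solvent-only control well mean plus 3 SD, averaged across control plates, cut at about 5.2% in these data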
Numbers without * were called inactive.

O=C(Nc1ccccn1)C(=O)N1CCCCC1 was read as ABCB6 inh 2 83.0, SMARCA2 activ 8.2*, MsrA act -1.8, MsrA inh -0.1, SMARCA2 conf 3.5 and VP16 Luc act 2.1.
CC(COc1ccc(F)cc1)CN1CCC(C(O)(c2ccccc2)c2ccccc2)CC1 (stereo not drawn) was read as SMARCA2 activ -6.6.
For CCOC(=O)Cn1cc(CN2CCS(=O)(=O)N(Cc3ccc(OC)cc3)C(C(=O)OC)C2)nn1 (stereo not drawn) the results were SMARCA2 activ -2.0.
Screening Cc1ccc(-n2c(SCC(=O)N/N=C/C=C\c3ccco3)nnc2-c2ccccc2)cc1 returned SMARCA2 activ -4.0.
Screening Nn1c(SCC(=O)NC2CCCCC2)nnc1-c1cc(-c2ccc(Cl)cc2)n[nH]1 returned SMARCA2 activ -2.1.
`Cn1cc(C2(c3c[nH]c4ccccc34)CCN(C(=O)OC(C)(C)C)CC2)c2ccccc21` gave SMARCA2 activ -3.2.
Screening O=C(Nc1ccc(-c2nc3cccnc3s2)cc1)c1ccco1 returned ABCB6 inh 2 94.0, SMARCA2 activ 8.2*, MsrA act -10.7, MsrA inh 3.7, SMARCA2 conf 3.6 and VP16 Luc act 10.1*.
Screening Cc1ccc(/C=C2\SC(=O)N(CCC(=O)N3CCN(C)CC3)C2=O)cc1 returned ABCB6 inh 2 84.0, SMARCA2 activ 8.9*, MsrA act -4.6, MsrA inh 3.6, SMARCA2 conf 4.9 and VP16 Luc act 6.6*.
CC(=O)Oc1ccc(/C=C(\NC(=O)c2ccco2)C(=O)Nc2ccc(C(C)=O)cc2)cc1 was read as ABCB6 inh 2 100.0, SMARCA2 activ 0.5, MsrA act 0.4 and MsrA inh 3.0.
Screening CC(=O)Nc1cccc2ccc(O)cc12 returned ABCB6 inh 2 108.0, SMARCA2 activ -5.1, MsrA act -1.5 and MsrA inh 1.7.
Screening COC(=O)[C@@]12C[C@@H](CC(=O)NCc3cccc(C(F)(F)F)c3)C(=O)N(Cc3cccc4ccccc34)C1=CCC(C)(C)C2 returned SMARCA2 activ -3.3 and MsrA inh -0.7.
Screening Cc1cccc(/C=N/Nc2nncc3ccccc23)c1 returned ABCB6 inh 2 102.0, SMARCA2 activ 12.3*, MsrA act -2.3, MsrA inh 1.6, SMARCA2 conf 14.1* and VP16 Luc act 8.8*.
`COC(=O)[C@]12CCCCC=C1N(CCc1ccc(OC)c(OC)c1)C(=O)[C@H](CC(=O)N1CCCCC1)C2` gave SMARCA2 activ -1.1 and MsrA inh -0.3.
COc1ccc(-n2nc(C(=O)NCC(=O)NCC3CCCO3)c3ccccc3c2=O)cc1 (stereo not drawn) was read as ABCB6 inh 2 97.0, SMARCA2 activ -4.2, MsrA act -14.0 and MsrA inh 0.3.
Screening O=C(CCl)NC1CCCCN(Cc2ccc(OC(F)(F)F)cc2)C1=O (stereo not drawn) returned SMARCA2 activ -0.1.
For COCCCNC(=O)c1ccc2c(c1)NC(=O)C(C)(C)O2 the results were SMARCA2 activ 2.5.
For COC(=O)c1ccc(Nc2nc3ccc(C)cc3n3cnnc23)cc1 the results were ABCB6 inh 2 101.0, SMARCA2 activ 7.6, MsrA act -1.3 and MsrA inh 0.7.
`Cc1ccc(NC(=O)Cn2nnc(-c3ccccc3F)n2)c(C)c1` gave SMARCA2 activ -2.8.
For CN(C)Cc1ccc(CNC(=O)c2ccc(Cl)c(S(=O)(=O)NC3CC3)c2)cc1 the results were ABCB6 inh 2 98.0, SMARCA2 activ 9.0*, MsrA act -3.2, MsrA inh -0.6, SMARCA2 conf 0.3 and VP16 Luc act 2.9.
COc1ccc(C2=NN(C(=O)CN3CCOCC3)C(c3nc4ccccc4[nH]3)C2)cc1 (stereo not drawn) was read as ABCB6 inh 2 99.0, SMARCA2 activ 11.1*, MsrA act -1.6, MsrA inh 0.0, SMARCA2 conf 7.3 and VP16 Luc act 7.6*.
`COc1ccc(-n2nc3c(N4CCC(C(=O)NCc5cccc(C)c5)CC4)nnc(C)c3c2C)cc1` gave ABCB6 inh 2 114.0, SMARCA2 activ 14.1*, MsrA act -1.9, MsrA inh 0.1, SMARCA2 conf 16.9* and VP16 Luc act 0.8.
For Fc1cccc(-c2cc3nc4c(c(NCc5ccco5)n3n2)CCCC4)c1 the results were ABCB6 inh 2 89.0, SMARCA2 activ 8.4*, MsrA act -3.1, MsrA inh 0.0, SMARCA2 conf 7.6 and VP16 Luc act 10.6*.
`O=C(CSc1nnc(-c2cccs2)o1)c1cccs1` gave ABCB6 inh 2 99.0, SMARCA2 activ 8.0*, MsrA act -1.2, MsrA inh 1.5, SMARCA2 conf 11.9* and VP16 Luc act 7.0*.
`COc1cc2nc(Nc3ccc(C)c(Cl)c3)nc(N)c2cc1OC` gave ABCB6 inh 2 95.0, SMARCA2 activ 9.5*, MsrA act -1.3, MsrA inh -0.1, SMARCA2 conf -6.6 and VP16 Luc act -0.6.
Cc1cc(C)cc(C(=O)OCCCN(C)C2CN(Cc3cn(Cc4ccc([N+](=O)[O-])cc4)nn3)S(=O)(=O)C2)c1 (stereo not drawn) was read as SMARCA2 activ -2.0.
For COc1ccc(C(C)=O)cc1CS(=O)(=O)CC(=O)NCCc1c[nH]c2ccccc12 the results were ABCB6 inh 2 92.0, SMARCA2 activ 9.0*, MsrA act -1.6, MsrA inh -0.4, SMARCA2 conf 3.8 and VP16 Luc act 1.0.
CCCN(/C=N/c1sc2c(c1C#N)CCCCC2)CCC was read as ABCB6 inh 2 139.0, SMARCA2 activ 15.4*, MsrA act -12.2, MsrA inh 0.6, SMARCA2 conf 0.4 and VP16 Luc act 2.4.
COc1ccc(Cl)cc1NC(=O)CSc1nnc(C)c(=O)n1N was read as ABCB6 inh 2 99.0, SMARCA2 activ 8.3*, MsrA act -3.1, MsrA inh -1.7, SMARCA2 conf 5.7 and VP16 Luc act 0.3.
For Nc1ncnc(Sc2ncccn2)c1[N+](=O)[O-] the results were ABCB6 inh 2 102.0, SMARCA2 activ 17.9*, MsrA act 0.5, MsrA inh 3.2, SMARCA2 conf -13.4 and VP16 Luc act 2.1.
Fc1ccccc1-c1nc(-c2ccc(Cl)cc2)no1 was read as ABCB6 inh 2 97.0, SMARCA2 activ 8.0*, MsrA act -6.0, MsrA inh -1.0, SMARCA2 conf 12.6* and VP16 Luc act 9.7*.
`C=C1c2ccccc2NC(=O)N1c1ccc(OC)cc1` gave ABCB6 inh 2 90.0, SMARCA2 activ 9.1*, MsrA act -2.7, MsrA inh -0.5, SMARCA2 conf 13.3* and VP16 Luc act 3.5.
COc1ccc2c3c(cccc13)C(=O)N(O)C2=O was read as ABCB6 inh 2 99.0, SMARCA2 activ 9.0*, MsrA act -9.8, MsrA inh 1.2, SMARCA2 conf 44.4* and VP16 Luc act 1.2.
Screening COc1ccc(-c2noc(-c3ccc4c(c3)OCO4)n2)cc1 returned ABCB6 inh 2 92.0, SMARCA2 activ 14.5*, MsrA act -2.9, MsrA inh -0.3, SMARCA2 conf 15.4* and VP16 Luc act 9.3*.
For Cc1ccc(/C=C2\CCOC2=O)cc1 the results were ABCB6 inh 2 97.0, SMARCA2 activ -1.7, MsrA act -2.0 and MsrA inh 1.7.
